High-throughput results from PubChem.
Sampled rows, rich in hits. Any-hit rate of the full collection: about 2.5%.
D2 ag-1: activates the human D2 dopamine receptor. P14416. DiscoveRx PathHunter D2 beta-arrestin, luminescence, 90 min; 100% = 57 uM dopamine signal. activation, % (test concentration not listed). 0.084% of 360,000 active; in the data active = activation above about 40%; inconclusive = between about 15% and that limit
Target sequence (P14416 whole entry, looked up): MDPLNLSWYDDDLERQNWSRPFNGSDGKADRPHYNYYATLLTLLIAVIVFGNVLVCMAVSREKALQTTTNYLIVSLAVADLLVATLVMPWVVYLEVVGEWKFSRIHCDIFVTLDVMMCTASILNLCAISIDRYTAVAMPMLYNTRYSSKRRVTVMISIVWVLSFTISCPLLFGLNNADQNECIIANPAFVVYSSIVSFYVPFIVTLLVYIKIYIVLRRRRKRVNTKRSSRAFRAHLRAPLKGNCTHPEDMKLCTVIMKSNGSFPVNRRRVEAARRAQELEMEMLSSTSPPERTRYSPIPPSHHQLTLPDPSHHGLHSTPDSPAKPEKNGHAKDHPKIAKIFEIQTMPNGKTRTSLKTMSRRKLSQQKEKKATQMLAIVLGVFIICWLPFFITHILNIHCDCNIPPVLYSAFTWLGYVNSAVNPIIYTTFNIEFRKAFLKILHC
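Agonist mode: compounds alone added to overnight-plated D2 PathHunter cells for 90 min at 37 C, with 57 uM final dopamine (EC100) defining full response. Beta-arrestin recruitment detected by chemiluminescent reagent, read after 1 h at ambient temperature.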
Anesthetic bind: binds horse apoferritin like a general anesthetic; apoferritin/1-aminoanthracene competitive binding, fluorescence; P02791; 0.074% of 350,000 active; Potency, µM (highest dose often 77.5 µM), hits mostly inhibitors; active = well fitted inhibition curve with a large enough effect; inconclusive = small, poorly fitted or top-dose-only effect; inactive = no such curve, though single readings can be large or run the other way; note: nearly all actives have a fitted effect of over 20% in size
Target sequence (P02791 2-175 limits assumed): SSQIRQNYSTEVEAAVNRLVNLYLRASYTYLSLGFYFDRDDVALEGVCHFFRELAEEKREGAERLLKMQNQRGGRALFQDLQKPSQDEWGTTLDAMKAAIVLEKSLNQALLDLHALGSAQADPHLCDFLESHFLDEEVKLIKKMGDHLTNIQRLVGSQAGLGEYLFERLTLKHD
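Concentration-response curves derived by four-parameter Hill fitting of normalized fluorescence, where compounds displaced 1-AMA from 10 uM horse apoferritin following a brief 10 min room-temperature incubation; propofol titration acted as positive control.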
D2 PAM-1: potentiates the human D2 dopamine receptor allosterically; 0.23% of 360,000 active; potentiation, % (test concentration not listed); DiscoveRx D2 beta-arrestin cells, luminescence, 90 min; 100% = 57 uM dopamine signal; P14416; in the data active = potentiation above about 50%; inconclusive = mostly about 30% to 49%
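PathHunter beta-arrestin assay in DiscoveRx D2 cells. Compounds were added with an EC20 of dopamine (50 nM final) for 90 min at 37 deg C. Luminescence was read 1 h after detection reagent, with 57 uM dopamine as the EC100 control.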
D2 antag: D2 dopamine receptor (human) antagonism | P14416 | HEK293 TREx D2 cells, calcium flux, dopamine EC80 | inhibition, % at 10 µM | 2% of 340,000 active | AID 485344; in the data active = inhibition above about 30%; inactive = below that, where a call was filed
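Inhibition of EC80 dopamine-driven calcium flux, recorded kinetically, defines activity here; cells are a tetracycline-induced HEK293 T-REx line expressing force-coupled D2.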
D2 ag-2: D2 dopamine receptor (human) agonism; P14416; activation, % at 2 µM; 0.53% of 340,000 active; AID 485358; HEK293 T-REx D2 cells, calcium flux agonist mode;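 active = activation over 3 SD above normal in the single-dose calcium agonist read, cut at about 30% in these data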
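Calcium-flux readout, 1 cycle/sec over 180 s following compound pin transfer, in inducible HEK293 Trex D2 cells (force-coupled); dopamine controls included. Positive calcium responses during this window marked compounds as potential agonists.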
D2 PAM-2: D2 dopamine receptor (human) potentiation | P14416 | HEK293 T-REx D2, calcium flux, EC20 dopamine potentiation | potentiation, % at 10 µM | 0.34% of 340,000 active;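 active = potentiation over 3 SD above the plate norm, cut at about 30% in these data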
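Tetracycline-induced Hek293 Trex D2 cells, force-coupled to calcium, loaded with no-wash calcium dye. Compound added with 180 s kinetic read for agonism, then EC20 dopamine and a further 180 s read for potentiation.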
Hits are given with their value; n = inactive; u = inconclusive; x = no result given.

SMILES | D2 ag-1 | Anesthetic bind | D2 PAM-1 | D2 antag | D2 ag-2 | D2 PAM-2
COc1ccc(CCNC(=O)Cn2nnc3ccccc3c2=O)cc1 | n | n | n | x | x | x
COc1ccc(OC)c(NC(=O)C(CCSC)NS(=O)(=O)c2cccs2)c1 (configuration not stated) | n | n | n | 32 | n | n
Brc1cccc(-c2nc(-c3ccncc3)no2)c1 | n | n | n | 41 | n | n
CCC(C(=O)Nc1ccc2c(c1)OCCO2)n1nnc2ccccc2c1=O (configuration not stated) | n | n | n | n | n | n
CCOC(=O)Cc1csc(NC(=O)CN2CCN(CC)CC2)n1 | n | n | n | n | n | n
O=S(=O)(Cc1ccccc1)N1CCN(C2Cc3ccccc3C2)CC1 | n | n | n | 30 | n | n
CCOc1cc(/C=N/Nc2nc(-c3cccc(S(=O)(=O)N4CCCC4)c3)cs2)ccc1O | u | n | 119 | n | n | n
O=[N+]([O-])c1ccccc1NCCNc1ncc(C(F)(F)F)cc1Cl | n | n | n | n | n | n
C=CCNc1c2c(nc3ncnn13)CC(C)CC2 (configuration not stated) | n | n | n | n | n | n
O=C1C=C(c2ccccc2)C[C@H](c2cccs2)[C@H]1n1nnc([N+](=O)[O-])n1 | n | n | 58 | x | x | n
CCOC(=O)C1CCCN(C(=O)c2cn(CC)c3ccc(S(=O)(=O)N(C)C)cc3c2=O)C1 (configuration not stated) | n | n | n | 35 | n | n
Cc1cc(C)nc(Sc2ccc([N+](=O)[O-])cc2[N+](=O)[O-])n1 | n | n | 70.0 | n | n | n
Cc1ccc(S(=O)(=O)CCC(=O)O)cc1C | n | n | n | 36 | n | n
Cc1ccc(-c2nnc(NC(=O)Cc3ccc(F)cc3)o2)c(C)c1 | n | n | n | 67 | n | n
COc1cc(/C=N\NC(=O)c2ccc(C)nc2)ccc1OC(=O)c1ccco1 | n | n | n | 34 | n | n
COc1ccc(-c2nc(CN3CCN(C(=O)c4ccco4)CC3)c(C)o2)cc1OC | n | n | n | n | n | n
Cc1nc(-c2ccc(S(=O)(=O)Nc3ccc(C)c(N(C)C)c3)cc2)co1 | x | n | x | x | n | n
CC(=O)c1c(C)[nH]c(C(=O)OCCCCN2C(=O)c3ccccc3C2=O)c1C | n | n | n | 48 | n | n
Cc1cccc(-c2nc(-c3ccncc3)no2)c1 | n | n | n | n | n | n
Oc1ccccc1C1Nc2cccc3cccc(c23)N1 | n | n | 61 | n | n | n
Cc1cc(NC(=O)Cn2nnc3sc4c(c3c2=O)CCCC4)no1 | n | u | n | n | n | n
COc1ccc(C(=O)NCCSCc2cccc(Cl)c2)cc1OC | n | n | n | 32.0 | n | n
COC(=O)c1ccc(COC(=O)C2CCN(S(=O)(=O)c3c(C)cc(C)cc3C)CC2)o1 | n | x | n | x | x | x
O=C(/C=C/Nc1ccc(F)cc1)c1ccc(Oc2ncccn2)cc1 | n | n | n | 34 | n | n
CCn1c(Cc2ccccc2)nnc1SCC(=O)Nc1ccccc1O | n | n | n | 40 | n | n
SMILES | D2 ag-1 | Anesthetic bind | D2 PAM-1 | D2 antag | D2 ag-2 | D2 PAM-2
CC1CCc2nc(NC(=O)CN3CCN(c4ccccc4)CC3)sc2C1 (configuration not stated) | n | n | n | n | n | n
COc1ccc(C(=O)Nc2nnc(C)s2)cc1S(=O)(=O)N1CCOCC1 | n | x | n | n | n | n
O=C(c1cccs1)N1CCN(C(=O)C(c2ccccc2)c2ccccc2)CC1 | n | n | n | n | n | n
COc1ccc(S(=O)(=O)N2CCN(C(=O)[C@@H]3CCC(=O)N3C3OC(=O)c4ccccc43)CC2)cc1 (some centres not stated) | n | n | n | 51.5 | n | n
CCN(c1cccc(C(F)(F)F)c1)S(=O)(=O)c1ccc2c(c1)CCN2C(C)=O | n | n | n | 31 | n | n
COc1cc(OC)cc(C(=O)Nc2ccc(S(=O)(=O)Nc3nc(C)cc(C)n3)cc2)c1 | n | n | n | 34 | n | n
O=C(Cn1cc(S(=O)(=O)c2ccc(Cl)cc2)c(=O)c2ccccc21)Nc1ccc2c(c1)OCO2 | x | n | x | x | n | x
COc1ccc(OC)c(-c2csc(NC(=O)CSc3ccc(Br)cc3)n2)c1 | n | n | n | n | n | n
Cc1ccccc1CN(C)CC(=O)Nc1ccccc1Oc1ccccc1 | n | n | n | 43 | n | n
c1ccc(OCCOCCN2CCN(C(c3ccccc3)c3ccccc3)CC2)cc1 | n | n | n | n | n | n
CC1CCC(C(C)C)C(OC(=O)COC(=O)c2cc(O)ccc2N)C1 (configuration not stated) | u | n | 93 | n | n | n
COC(=O)COc1ccc(S(=O)(=O)NCCC2=CCCCC2)cc1C | n | 5.62µM | n | n | n | n
CC(Sc1nc(-c2ccccc2)cc(C(F)(F)F)n1)C(=O)O (configuration not stated) | n | n | n | n | n | n
Nc1cccc(C(=O)OCC(=O)Nc2cccc3c2C(=O)c2ccccc2C3=O)c1 | u | n | 60.2 | n | n | n
CCN1CCCC1CNC(=O)c1ccc(Sc2ccccc2Cl)c([N+](=O)[O-])c1 (configuration not stated) | n | u | n | 72 | n | n
COc1cc(NC(=O)C2CCC(CNc3c(N4CCCCC4)c(=O)c3=O)CC2)cc(OC)c1 (configuration not stated) | n | n | n | x | x | n
COC(=O)c1c(CSc2ccc(Cl)cc2)noc1C(=O)NCc1ccco1 | n | u | n | 38 | n | n
CCOc1ccccc1OCCN1CCC(Cc2ccccc2)CC1 | n | n | n | 64 | n | n
C[N+](C)(CCOc1ccccc1)Cc1ccccc1 | n | x | n | x | x | x
CC(=O)c1c(C)[nH]c(C(=O)OCc2ccccc2)c1C | n | n | n | n | n | n
CC1(O)CCC(C(C)(C)O)CC1 (configuration not stated) | x | n | x | x | x | x
O=C(CN(CC1CCCO1)C(=O)CNS(=O)(=O)c1ccccc1)NCc1ccc(F)cc1 (configuration not stated) | n | n | n | n | n | n
O=C(NCC(c1ccco1)N1CCN(c2ccccc2F)CC1)c1cccs1 (configuration not stated) | u | x | n | n | n | n
CN(C)CCCn1c(SCC(=O)N2c3ccccc3Sc3ccccc32)nc2ccccc2c1=O | n | n | n | n | n | n
CCn1cc(S(=O)(=O)N2CCN(Cc3ccc(F)cc3)CC2)cn1 | n | n | n | n | n | n
COc1cccc(N2CCN(C(=O)c3cc4c(OC)c(OC)c(OC)cc4[nH]3)CC2)c1 | n | n | n | 38 | n | n
